Screening results as filed in PubChem.
Jurkat NFkB inh = lowers PMA/ionomycin-induced NF-kB signal in Jurkat cells; AID 435003; 330,000 compounds, 0.53% hits; PMA/ionomycin-induced NF-kB luciferase reporter, luminescence; inhibition, % at 4 µM; in the data active = inhibition above about 50%
Gli-Sufu antag = Gli-Sufu pathway antagonism. Sufu-KO-LIGHT fibroblasts, Gli luciferase reporter luminescence. inhibition, % at 5 µM. 340,000 compounds, 0.74% hits;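 active = inhibition above about 55%, limit read from the data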;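 note: 0% = DMSO-treated cells and 100% = wells with medium but no cells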
Beta cell apopt = beta cell apoptosis inhibition | INS-1E cytokine-induced death, ATP luminescence, 48 h; percent of positive-control rescue, neutral wells zero | protection from apoptosis, % (concentration not given with the values) | 300,000 compounds, 0.8% hits;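 active = Every replicate reaches about 75%, or at least half do and their mean reaches it too, limit read from the data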;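 note: 0% = cytokine-treated negative control wells and 100% = positive control rescue; higher means more ATP so stronger rescue from cytokine killing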
697 NFkB inh = lowers PMA/ionomycin-induced NF-kB signal in 697 B cells | inhibition, % at 4 µM | AID 435022 | 697 B-cell NF-kB luciferase reporter, 16 h | 330,000 compounds, 0.33% hits; in the data active = inhibition above about 35%
* hit, by the source's call. In the library only some 1.8% were active in any assay of this set; here they are far more common.

COCCCNC(=S)N/N=C/c1ccc(O)cc1O was read as Jurkat NFkB inh 11, Gli-Sufu antag -10, Beta cell apopt 6 and 697 NFkB inh -9.
Cn1cccc1C1C=C(c2ccc(C(C)(C)C)cc2)Nc2ncnn21 (configuration not stated) was read as Jurkat NFkB inh 1, Gli-Sufu antag 13, Beta cell apopt 127* and 697 NFkB inh -4.
`Cc1ccc(C(C)C)c(OCc2nn(CC(=O)c3ccc(Cl)cc3)c3[n+]2CCCCC3)c1` gave Jurkat NFkB inh 10, Gli-Sufu antag 30, Beta cell apopt 136* and 697 NFkB inh -6.
`Clc1cc2cccnc2c2ncccc12` gave Jurkat NFkB inh 19, Gli-Sufu antag 3, Beta cell apopt 87* and 697 NFkB inh 11.
Screening COc1cc([C@@H]2c3cc4c(cc3[C@@H](O[C@@H]3O[C@@H]5CO[C@@H](C)O[C@H]5[C@H](O)[C@H]3O)[C@H]3COC(=O)[C@H]23)OCO4)cc(OC)c1O returned Jurkat NFkB inh 48, Gli-Sufu antag 82*, Beta cell apopt 11 and 697 NFkB inh -213.
COc1cccc2c1OC1(CCN(C(C)C)CC1)N1N=C(c3cccnc3)CC21 (configuration not stated) was read as Jurkat NFkB inh -24, Gli-Sufu antag -6, Beta cell apopt -1 and 697 NFkB inh -1.
Screening CC(NC(=O)Cn1c(NCCO)nc2ccccc21)C1CC2CCC1C2 (configuration not stated) returned Jurkat NFkB inh 2, Gli-Sufu antag 1, Beta cell apopt 0 and 697 NFkB inh -11.
`O=C(CCOc1ccc(F)cc1)Nc1nccs1` gave Jurkat NFkB inh -13, Gli-Sufu antag -1, Beta cell apopt -4 and 697 NFkB inh 5.
Screening COc1ccccc1NS(=O)(=O)c1ccc(N/N=C(\C)C(C)C)c([N+](=O)[O-])c1 returned Jurkat NFkB inh 29, Gli-Sufu antag 42, Beta cell apopt 78* and 697 NFkB inh -53.
Screening C=C[C@H](Cc1ccccc1)N(Cc1ccccc1)S(=O)(=O)N(Cc1ccccc1)[C@H](C=C)Cc1ccccc1 returned Jurkat NFkB inh -24, Gli-Sufu antag 21, Beta cell apopt 82* and 697 NFkB inh 2.
N/C(=N\NC(=O)c1sccc1OCc1ccc(Cl)cc1Cl)c1ccccn1 was read as Jurkat NFkB inh 5, Gli-Sufu antag -3, Beta cell apopt 78* and 697 NFkB inh 5.
Screening O=C(c1sc2cc(F)ccc2c1Cl)N1CCN(c2ccccc2)CC1 returned Jurkat NFkB inh 3, Gli-Sufu antag -1, Beta cell apopt -2 and 697 NFkB inh 10.
For CCN(Cc1ccccc1)C(c1ccc(C(F)(F)F)cc1)c1nnnn1C(C)(C)C (configuration not stated) the results were Jurkat NFkB inh 12, Gli-Sufu antag 4, Beta cell apopt 106* and 697 NFkB inh 2.
`O=C(Nc1cc(Sc2nc3ccccc3s2)cc([N+](=O)[O-])c1)c1ccccc1` gave Jurkat NFkB inh 12, Gli-Sufu antag 5, Beta cell apopt 13 and 697 NFkB inh 3.
Screening O=C(C1=C[C@H](c2ccc(C(F)(F)F)cc2)C[C@H](OCCCCO)O1)N1CCN(Cc2ccccc2)CC1 returned Jurkat NFkB inh 4, Gli-Sufu antag 17, Beta cell apopt -1 and 697 NFkB inh 17.
Screening C/C(=N\NC(=O)c1nnn(-c2nonc2N)c1CN(C)c1ccccc1)c1ccccn1 returned Gli-Sufu antag 78* and Beta cell apopt 86*.
For Cc1ccccc1N=Nc1ccc(O)c2ncccc12 the results were Gli-Sufu antag 18 and Beta cell apopt 99*.
CCCOc1ccccc1N/C(N)=N/c1nc(C)cc(C)n1 was read as Jurkat NFkB inh 22, Gli-Sufu antag 24, Beta cell apopt 11 and 697 NFkB inh -41.
COc1ccc(CNC(=O)c2cc3c(C)nc4ccccc4c3o2)c(OC)c1 was read as Jurkat NFkB inh 43, Gli-Sufu antag 57*, Beta cell apopt 71 and 697 NFkB inh 14.
Screening COc1cccc(C(=O)N/N=C(/CCC(=O)O)c2ccccc2)c1 returned Jurkat NFkB inh -4, Gli-Sufu antag -1, Beta cell apopt -2 and 697 NFkB inh -11.
Oc1[nH]c(N=C2N=c3ccccc3=N2)c2ccccc12 was read as Gli-Sufu antag 53 and Beta cell apopt 113*.
`O=C(CNc1ccc(Cl)c(C(F)(F)F)c1)N1CCN(S(=O)(=O)c2ccccc2)CC1` gave Gli-Sufu antag 3.
For CCCC(CCC)=NNc1ccc(S(=O)(=O)Nc2ccccc2OC)cc1[N+](=O)[O-] the results were Jurkat NFkB inh -1, Gli-Sufu antag 16, Beta cell apopt 11 and 697 NFkB inh -14.
COc1ccc2[nH]c3c(c2c1)CCN1C(=O)C(CC(=O)NCC24CC5CC(CC(C5)C2)C4)C[C@H](C(=O)N2CCOCC2)[C@@]31C (some centres not stated) was read as Gli-Sufu antag 3 and 697 NFkB inh 29.
Screening CC(=O)c1ccc(NC(=O)c2sc3nc(N4CCOCC4)c4c(c3c2N)CCCC4)cc1 returned Jurkat NFkB inh 4, Gli-Sufu antag 17, Beta cell apopt 7 and 697 NFkB inh -15.
CN(C)CCCN(C(=O)c1ccc(S(=O)(=O)N(C)Cc2ccccc2)cc1)c1nc2cc3c(cc2s1)OCO3 was read as Jurkat NFkB inh -3, Gli-Sufu antag 30, Beta cell apopt 114* and 697 NFkB inh -5.
Cc1nn(-c2ccccc2)c(N)c1C(c1ccc(C(C)C)cc1)c1c(C)nn(-c2ccccc2)c1N was read as Jurkat NFkB inh 16, Gli-Sufu antag 4, Beta cell apopt 97* and 697 NFkB inh -18.
Screening Cc1ccc(-n2nc3cc(C)c(N)cc3n2)cc1 returned Jurkat NFkB inh -138, Gli-Sufu antag -2, Beta cell apopt 0 and 697 NFkB inh -180.
Screening Cc1ccc(Nc2c(-c3ccccn3)nc3cccc(C)n23)cc1 returned Jurkat NFkB inh 12, Gli-Sufu antag 27, Beta cell apopt 117* and 697 NFkB inh 5.
Screening COc1ccc(NC(=O)COc2ccc(C(=O)NCc3cccnc3)cc2OC)cc1 returned Jurkat NFkB inh 9, Gli-Sufu antag -3, Beta cell apopt 1 and 697 NFkB inh 10.
For CCN(CC)CCN(C(=O)c1cc2c(ccc3ccccc32)oc1=O)c1nc2cc3c(cc2s1)OCCO3 the results were Jurkat NFkB inh -74, Gli-Sufu antag 28, Beta cell apopt 102* and 697 NFkB inh -93.
